Among the test systems are SK-MEL-2 melanoma; EKVX NSCLC; SN12C renal; UO-31 renal; TK-10 renal; ACHN renal; CAKI-1 renal; A498 renal; CCRF-CEM leukemia; MOLT-4 leukemia; SR leukemia; RPMI-8226 leukemia; OVCAR-8 ovarian; OVCAR-5 ovarian; OVCAR-4 ovarian; SK-OV-3 ovarian; IGROV1 ovarian; OVCAR-3 ovarian; HS 578T breast; NCI/ADR-RES ovarian.
Common to all, as to assay: NCI-60 one-dose screen, 48 h (100 = growth as untreated, 0 = no growth, -100 = all killed)
Common to all, as to conditions: 10 µM unless noted

The panel holds about 83,000 compounds, 20% with a hit somewhere; the sample as a whole holds those more often.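 Negative percent growth values reflect cell death: -40 means 40% of the cells present at the start died, and -100 means all died.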 Values without a mark were called inactive. The source made the active and inactive calls. Rule for the calls: active = growth percent below 10; inactive = the rest.

On to `O=C(Nc1ccc(Cl)c(C(F)(F)F)c1)N1CCN(c2cc(-c3cn(-c4ccccc4)nc3-c3cccc(O)c3)ccn2)CC1`, for which the growth in the experiment on SK-MEL-2 melanoma is -66.9% (active); in the experiment with EKVX NSCLC, -0.99% (active); in the experiment with SN12C renal, 4.12% (active); with UO-31 renal it was 5.37% (active); with TK-10 renal it was 8.9% (active); in the experiment with ACHN renal, 3.14% (active). In addition, the growth in the experiment on CAKI-1 renal is 9.06% (active); in the experiment with A498 renal, 38.9%; with CCRF-CEM leukemia it was 0.607% (active); in the experiment with MOLT-4 leukemia, 1.52% (active); with SR leukemia it was 10.8%; in the experiment on RPMI-8226 leukemia, -13.7% (active). Further, the growth is 8.11% (active) with OVCAR-8 ovarian; -35.1% (active) with OVCAR-5 ovarian; 13.5% with OVCAR-4 ovarian; 24.3% in the experiment with SK-OV-3 ovarian; 10.8% in the experiment on IGROV1 ovarian; 13.5% with OVCAR-3 ovarian. Further, the growth is 7.22% (active) in the experiment on HS 578T breast and -23.9% (active) with NCI/ADR-RES ovarian.
On to `FC(F)(F)c1cc2c(Cl)ncnc2n1CCN1CCCCC1`, for which the growth is -16% (active) in the experiment on SK-MEL-2 melanoma; 72% in the experiment with EKVX NSCLC; 59.7% in the experiment with SN12C renal; -96.3% (active) with UO-31 renal; 105% in the experiment with TK-10 renal; -22.5% (active) in the experiment on ACHN renal. Further, the growth in the experiment with CAKI-1 renal was 21.3%; in the experiment on A498 renal, 113%; in the experiment on CCRF-CEM leukemia, 4.18% (active); with MOLT-4 leukemia, -14.3% (active); with SR leukemia it was -50.9% (active); in the experiment on RPMI-8226 leukemia it was 102%. Besides, the growth was 14.8% in the experiment on OVCAR-8 ovarian; 95% in the experiment with OVCAR-5 ovarian; 13.5% in the experiment on OVCAR-4 ovarian; 97.2% in the experiment on SK-OV-3 ovarian; -84.8% (active) with IGROV1 ovarian; -21.7% (active) in the experiment on OVCAR-3 ovarian. In addition, the growth with HS 578T breast was 56.3%; in the experiment with NCI/ADR-RES ovarian, 79%.
Take `NS(=O)(=O)c1ccc(Nc2nc(SCC(=O)c3ccc(F)cc3)nc3ccccc23)cc1`: the growth in the experiment with SK-MEL-2 melanoma was 48.3%; in the experiment with EKVX NSCLC, 39.1%; in the experiment with SN12C renal it was 53.8%; in the experiment with UO-31 renal, 29.1%; with TK-10 renal, 80.9%; in the experiment with ACHN renal, 49.7%. The growth with CAKI-1 renal is 47.3%; in the experiment on A498 renal it was 94.6%; with CCRF-CEM leukemia, 26.9%; with MOLT-4 leukemia, 16.8%; in the experiment on SR leukemia it was 19.6%; with RPMI-8226 leukemia, 30.6%. For the same compound, the growth is 52.9% in the experiment with OVCAR-8 ovarian; 78.1% in the experiment on OVCAR-5 ovarian; 37.3% with OVCAR-4 ovarian; 67.3% in the experiment on SK-OV-3 ovarian; 46.4% in the experiment with IGROV1 ovarian; 47.1% in the experiment with OVCAR-3 ovarian. In addition, the values for the growth in the experiment on HS 578T breast and in the experiment on NCI/ADR-RES ovarian were 53.1% and 28.7%, respectively.
Take `Cc1ccc(N=Nc2c(N)nn3c(-c4cc5ccccc5oc4=O)ccnc23)cc1`: the growth in the experiment on SK-MEL-2 melanoma was 61.5%; with EKVX NSCLC, 49.2%; in the experiment with SN12C renal, 48.2%; in the experiment on UO-31 renal, 53.8%; in the experiment on TK-10 renal, 57.9%; with ACHN renal, 34.9%. In addition, the growth is 57.1% in the experiment with CAKI-1 renal; 150% in the experiment with A498 renal; 70.2% with CCRF-CEM leukemia; 39% in the experiment with MOLT-4 leukemia; 75.7% in the experiment with SR leukemia; 9.76% (active) in the experiment with RPMI-8226 leukemia. Moreover, the growth is 51.4% with OVCAR-8 ovarian; 54.6% in the experiment on OVCAR-5 ovarian; 77.9% in the experiment with OVCAR-4 ovarian; 99.9% in the experiment on SK-OV-3 ovarian; 32.4% with IGROV1 ovarian; 37.4% with OVCAR-3 ovarian. For the same compound, the values for the growth with HS 578T breast and with NCI/ADR-RES ovarian were 62.6% and 27%, respectively.
For `Cc1ccc(Cl)cc1NC(=O)N/C(N)=N/c1nc2ccccc2s1`, the growth was -20.6% (active) with SK-MEL-2 melanoma; 15.8% with EKVX NSCLC; -40% (active) in the experiment on SN12C renal; -13% (active) in the experiment with UO-31 renal; 14.7% with TK-10 renal; -50.3% (active) with ACHN renal. In addition, the growth is -2.72% (active) in the experiment on CAKI-1 renal; 5.76% (active) with A498 renal; -6.91% (active) in the experiment with CCRF-CEM leukemia; -8.52% (active) in the experiment on MOLT-4 leukemia; 5.59% (active) with SR leukemia; -7.24% (active) in the experiment with RPMI-8226 leukemia. Also, the growth with OVCAR-8 ovarian is -51.4% (active); in the experiment on OVCAR-5 ovarian, -28.7% (active); in the experiment on OVCAR-4 ovarian, -34.8% (active); in the experiment on SK-OV-3 ovarian it was -25.6% (active); in the experiment on IGROV1 ovarian, -4.38% (active); with OVCAR-3 ovarian it was -67.7% (active). Further, the growth was 19% in the experiment with HS 578T breast and -34.8% (active) with NCI/ADR-RES ovarian.
`COc1ccc(NC(=O)Cn2c(/C=C/c3cccc(OC)c3)nc3ccccc3c2=O)cc1`: the growth was 87.9% in the experiment with SK-MEL-2 melanoma; 79.6% in the experiment on EKVX NSCLC; -24% (active) with SN12C renal; -74.3% (active) in the experiment on UO-31 renal; -42.9% (active) in the experiment on TK-10 renal; -61.4% (active) with ACHN renal. For the same compound, the growth is 50.9% with CAKI-1 renal; -42.8% (active) in the experiment with A498 renal; 89.4% in the experiment with CCRF-CEM leukemia; 97.4% with MOLT-4 leukemia; 77.6% in the experiment with SR leukemia; 41.1% in the experiment on RPMI-8226 leukemia. The growth in the experiment with OVCAR-8 ovarian was 10.4%; in the experiment on OVCAR-5 ovarian, 40%; in the experiment with OVCAR-4 ovarian it was -30.1% (active); with SK-OV-3 ovarian, 44.8%; in the experiment with IGROV1 ovarian it was 37.7%; with OVCAR-3 ovarian it was 28.5%. Also, the values for the growth in the experiment on HS 578T breast and with NCI/ADR-RES ovarian were 9.48% (active) and 35.4%, respectively.
In the case of `COc1ccccc1/C=C/c1cccc(NC(=S)NCCCCN(C)C)c1`, the growth in the experiment with SK-MEL-2 melanoma is -81.4% (active); with EKVX NSCLC, -91.7% (active); with SN12C renal, -96.6% (active); in the experiment with UO-31 renal, -84.9% (active); with TK-10 renal, -82.7% (active); in the experiment on ACHN renal, -100% (active). Further, the growth is -87.8% (active) in the experiment with CAKI-1 renal; -65.9% (active) in the experiment with A498 renal; -38.8% (active) in the experiment on CCRF-CEM leukemia; -32.9% (active) in the experiment with MOLT-4 leukemia; -30.5% (active) in the experiment on SR leukemia; -6.58% (active) in the experiment with RPMI-8226 leukemia. In addition, the growth was -58.5% (active) in the experiment with OVCAR-8 ovarian; -92.3% (active) with OVCAR-5 ovarian; -79.7% (active) with OVCAR-4 ovarian; -72.9% (active) with SK-OV-3 ovarian; -82.4% (active) in the experiment with IGROV1 ovarian; -48.8% (active) in the experiment with OVCAR-3 ovarian. The growth is -24.2% (active) in the experiment with HS 578T breast and -62.6% (active) with NCI/ADR-RES ovarian.
`COc1cncc(-c2ccc3ncnc(N4CCc5ccc(Cl)cc54)c3c2)c1`: the growth in the experiment with SK-MEL-2 melanoma was 30.6%; in the experiment with EKVX NSCLC it was -29.3% (active); in the experiment on SN12C renal, 20.3%; in the experiment on UO-31 renal, 1.93% (active); with TK-10 renal it was 8.96% (active); with ACHN renal, 10.5%. For the same compound, the growth was 8.52% (active) in the experiment on CAKI-1 renal; 33.2% with A498 renal; -1.98% (active) with CCRF-CEM leukemia; 4.34% (active) with MOLT-4 leukemia; 3.37% (active) with SR leukemia; -21.2% (active) in the experiment on RPMI-8226 leukemia. Moreover, the growth was 39.4% with OVCAR-8 ovarian; 30% in the experiment on OVCAR-5 ovarian; 32% in the experiment with OVCAR-4 ovarian; 27.4% in the experiment with SK-OV-3 ovarian; -63.4% (active) in the experiment on IGROV1 ovarian; 55.4% in the experiment with OVCAR-3 ovarian. For the same compound, the growth was 20.1% in the experiment with HS 578T breast and 1.41% (active) in the experiment on NCI/ADR-RES ovarian.

The record behind these values is PubChem BioAssay (NCI).
